Screens from PubChem BioAssay.
An excerpt weighted towards active compounds, which were near 0.76% of everything screened.
Mtb betalactam: beta-lactam sensitization of Mtb H37Rv; M. tuberculosis H37Rv growth with meropenem, percent inhibition; 0.27% of 330,000 active; inhibition, % at 25 µM;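 also: growth measured after seven days incubation then overnight dye step; 0% = bacteria only wells and 100% = bacteria with antibiotic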
FadD28 binding: M. tuberculosis FadD28 bisubstrate binding inhibition. AID 588549. inhibition, % at 12.5 µM. FadD28 bisubstrate probe binding, fluorescence polarization. 0.22% of 360,000 active; in the data active = inhibition above about 8.5%, passing the limit was not always enough
Mtb UGM inh: blocks M. tuberculosis UGM enzyme; purified UGM, fluorescence polarization probe displacement; inhibition, % at 10 µM; 0.06% of 320,000 active; in the data active = inhibition above about 10%, passing the limit was not always enough
PrP UTR inh: inhibition of PrP 5' UTR reporter expression. 0.35% of 340,000 active. inhibition, % (no concentration beside the values). cell-based PrP 5' UTR mRNA reporter, plate reader; in the data active = inhibition above about 52%; also: 0 = median of the neutral control wells
Rv3671c protease: inhibitors of M. tuberculosis serine protease Rv3671c. inhibition, % at 5.96 µM. 0.048% of 320,000 active; in the data active = inhibition above about 38%;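 also: extracellular domain of Rv3671c used as enzyme; 0% = enzyme with DMSO and 100% = no enzyme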
Target sequence (P9WHR9 whole entry, looked up, the tested form may be a part): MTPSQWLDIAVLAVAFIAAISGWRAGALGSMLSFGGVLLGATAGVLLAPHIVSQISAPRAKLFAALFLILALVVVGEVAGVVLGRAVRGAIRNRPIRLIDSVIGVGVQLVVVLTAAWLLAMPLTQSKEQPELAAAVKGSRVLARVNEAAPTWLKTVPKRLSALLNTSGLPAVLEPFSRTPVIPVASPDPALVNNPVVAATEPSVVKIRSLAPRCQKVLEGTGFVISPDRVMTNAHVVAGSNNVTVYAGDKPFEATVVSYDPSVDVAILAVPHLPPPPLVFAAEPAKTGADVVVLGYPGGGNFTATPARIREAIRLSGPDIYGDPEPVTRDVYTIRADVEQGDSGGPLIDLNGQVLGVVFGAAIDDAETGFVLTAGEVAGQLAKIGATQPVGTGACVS
Vc quorum ag-1: quorum light induction in luxS cqsA deficient V. cholerae; V. cholerae BH1578 lux reporter, luminescence, 6 h; activation, % at 18.7 µM; 0.16% of 350,000 active; AID 588436; in the data active = activation mostly above about 9.7%, no sharp cut-off
Vc quorum ag-2: induces V. cholerae light production without autoinducers | shares compounds with Vc quorum ag-1 | V. cholerae BH1578 lux reporter, luminescence, 6 h | 620 tested, under 10 active | activation, % at 50 µM
HeLa 24h tox: cytotoxicity in HeLa cells at 24 hours | shares compounds with Vc quorum ag-1 | HeLa viability, CellTiter-Glo ATP luminescence | activity change, negative = cytotoxicity, % at 35 µM | 25 tested, under 10 active | AID 624140;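 active = signal drop with fitted half-maximal concentration at or below twice the highest valid dose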
An asterisk follows results filed as active; i = inactive; ? = inconclusive; . = no result given. Unless noted, no rule for the calls is given here.

SMILES	Mtb betalactam	FadD28 binding	Mtb UGM inh	PrP UTR inh	Rv3671c protease	Vc quorum ag-1	Vc quorum ag-2	others
COc1ccccc1C(=O)NC(=O)COC(=O)CNC(=O)c1ccc(Cl)cc1Cl	-1.0	-3.0	1.3	-6.0	1.4	i	.
O=S(=O)(Nc1cccc(S(=O)(=O)N2CCCCC2)c1)c1ccccc1F	0.8	-1.1	-2.3	-3.1	5.4	26.1*	0.2
COC(=O)Nc1ccc(S(=O)(=O)NCCO)cc1	-6.5	0.6	-3.5	-2.5	0.0	12.5	0.0
COc1ccc(S(=O)(=O)Nc2c(C)ccc3nsnc23)cc1OC	-6.7	-0.1	.	-19.5	1.6	-2.2	.
CN(Cc1ccccn1)C(=O)c1cc(COc2ccc(F)c(F)c2)on1	.	0.6	.	.	.	-0.8	.
O=S(=O)(/N=C(/Nc1cccc2ccccc12)c1ccccc1)c1ccc(F)cc1	2.4	-1.9	0.0	-4.4	-12.1	i	.
COc1ccc(/C(N)=N/OC(=O)Cc2ccccc2OC)cc1	-9.1	-2.7	-0.8	-21.4	-2.7	12.5	0.7
CCOc1ccc2cc(C#N)c(SCC(=O)N3CCC(C)CC3)nc2c1	2.9	-1.3	2.4	-18.1	2.2	14.3	4.5
CC(C)CC(=O)Nc1ccccc1N1CCN(C(=O)c2ccccc2)CC1	-11.7	-1.0	1.5	-3.1	-2.3	34.1*	0.1
CCCc1ccc(Oc2cc(N3CCOCC3)nc(-c3ccccc3)n2)cc1	?	2.3	1.6	-26.4	-2.4	1.0	.
Cc1ccc(-c2ccnc3nc(-n4cccc4)nn23)o1	-4.5	-0.2	2.6	-18.7	-5.3	i	.
CC(C)CC(=O)Nc1ccccc1N1CCN(c2ccccc2)CC1	-3.8	-3.1	-1.1	-29.5	-0.3	-0.5	.
COC(=O)c1ccc(N2CCN(CC(=O)c3ccc(-c4ccccc4)cc3)CC2)c([N+](=O)[O-])c1	45.8	-1.2	-0.8	-24.2	1.0	i	.
Cc1nnc2c3ccccc3c(-c3ccc(O)cc3)nn12	-12.3	0.9	2.2	-10.6	-3.4	83.9*	412.5
c1ccc2c(c1)ccc1ncccc12	4.5	1.0	1.2	-11.4	-1.9	i	.
CC12CCC(C(=O)Nc3ccc(Br)cn3)(OC1=O)C2(C)C (stereo not drawn)	-7.2	-3.8	-1.3	.	2.5	-1.4	.
COCCCNC(=O)c1ccc2c(=O)n(C3CCCC3)c(=S)[nH]c2c1	-25.6	-2.7	1.0	-14.8	-0.4	6.6	0.0
O=C(c1cc2ccccc2cc1O)N1CCN(c2ccccc2O)CC1	-1.0	-2.8	-2.8	-26.5	-3.6	12.5	0.0
CN1CCN(C(=O)c2ccc3c(=O)n(Cc4ccco4)c(=S)[nH]c3c2)CC1	-1.7	-2.6	2.3	-24.1	-11.1	i	.
Nc1ncnc2c1ncn2[C@@H]1O[C@H](CNCc2ccc(OCc3ccccc3)cc2)[C@@H](O)[C@H]1O	-1.1	?	.	-16.1	1.0	-0.5	.
CC(C)OC(=O)CSc1nnc(SCc2cccc3ccccc23)s1	99.9	-1.3	-2.5	-15.3	3.2	28.6*	0.1
O=c1cc(CSc2ccccn2)c2ccccc2[nH]1	0.2	-5.5	-2.9	2.1	0.9	26.7*	0.6
CCCCNC(=O)CN(c1cccc(Br)c1)S(C)(=O)=O	-1.4	-2.4	-3.4	-14.7	-2.6	32.1*	0.1
CC(C)c1ccc(CNc2nnnn2C)cc1	-1.1	0.4	0.0	-29.8	-10.2	.	i
CN(C)S(=O)(=O)c1ccc(C(=O)NCCN2C(=O)S/C(=C\c3cccnc3)C2=O)cc1	18.0	-2.3	1.4	-6.2	-6.2	-0.9	.
SMILES	Mtb betalactam	FadD28 binding	Mtb UGM inh	PrP UTR inh	Rv3671c protease	Vc quorum ag-1	Vc quorum ag-2	others
Cc1ccccc1C(=O)Nc1cccc(N)c1	-9.6	-1.9	2.5	-4.4	1.0	48.1*	3.0
Cc1cc(-c2ccccc2C(=O)O)on1	-7.0	-2.2	2.6	0.2	-5.5	-0.5	.
CN(C)C(=O)c1cc2c(c(-c3cccc(C4=CCCCC4)c3)n1)[C@@H](CCO)N(S(=O)C(C)(C)C)C2 (stereo partly drawn)	.	-0.9	.	.	.	.	.
COCCN=C1NN=C(c2cc(C)n(CC3CCCO3)c2C)CS1 (stereo not drawn)	0.6	-1.4	-3.2	14.8	-3.3	0.6	.
S=C(NC1CC1)N1CCCc2ccccc21	1.4	-0.8	-1.0	0.1	-2.1	-1.7	.
Cc1cccc(C(=O)N2c3ccccc3C(=O)OC2c2ccc3c(c2)OCO3)c1 (stereo not drawn)	-2.4	-1.5	2.5	-24.3	2.2	32.1*	3.9
COc1cccc(CNC(=O)C2CSC3(C)CCC(=O)N23)c1 (stereo not drawn)	-16.4	-0.4	0.7	-21.4	-2.5	14.3	0.0
Cc1cc2c(ncn2C)c(NS(=O)(=O)c2cc(Cl)ccc2Cl)c1C	7.5	-2.3	0.0	-16.0	-9.4	16.7*	0.3
COc1ccc(NC(=O)c2ccc3c(=O)n(CC4CCCO4)c(=S)[nH]c3c2)c(OC)c1 (stereo not drawn)	2.5	-2.1	1.7	-7.6	1.9	-0.4	.
CCC(=O)N(CCCN(C)C)c1nc(-c2cc(OC)ccc2OC)cs1	2.5	-0.5	1.1	-0.3	1.7	-0.2	.
Cc1cccc(OCC(=O)N(C)CCc2ccccn2)c1	-1.6	-3.9	-1.2	-22.8	8.8	25.0*	0.3
O=C(Nc1ccn(CCCNC2CCN(Cc3ccccc3)CC2)c(=O)n1)OCc1ccccc1	.	-1.7	.	.	.	i	.
COC(=O)Nc1ccc(S(=O)(=O)NCCCCCC(=O)O)cc1	1.2	-1.1	0.1	-17.4	-1.7	i	.
COCCNC(=O)CN1CCN(C(c2ccccc2)c2ccccc2)CC1	0.6	-2.0	-0.1	-8.9	4.2	12.5	0.0
O=c1c2cc(Br)ccc2nc(-c2cccc(C(F)(F)F)c2)n1O	97.2	-3.8	2.3	-1.7	6.2	17.9*	0.6
CCC(C(=O)NC(C)(C)C)N(Cc1cccs1)C(=O)CNS(=O)(=O)c1ccccc1 (stereo not drawn)	-3.7	-3.4	-2.6	-8.8	8.7	-0.4	.
Cc1nn2cnnc2c(C)c1Cc1c(F)cccc1Cl	-0.4	-0.3	2.9	-2.2	-2.4	165.0*	10.4
COc1ccc(CC(=O)OCC(=O)N2CCN(S(=O)(=O)c3ccc(C)cc3C)CC2)cc1OC	.	-2.7	.	-18.6	.	-0.7	.
CCCCCCCCSC1=CC(=O)C(OC)=C(OC)C1=O	.	?	.	.	.	i	.
Cn1nnnc1NCc1cccc(Cl)c1	-10.0	?	-5.4	-18.8	-3.5	2.1	.
Cc1occc1C(=O)NNC(=O)c1ccccc1[N+](=O)[O-]	-3.5	-1.9	1.7	-0.6	-2.8	-5.3	.
COc1ccc(S(=O)(=O)N(CC(=O)NCC2CCCO2)c2ccc(F)cc2)cc1OC (stereo not drawn)	6.8	-1.8	0.0	1.7	-7.4	-0.4	.
Cc1cccc(NC2CCCCC2NS(=O)(=O)c2ccccc2)c1 (stereo not drawn)	.	-0.5	.	-13.7	.	-3.8	.
CCOCCCNC(=O)C(NC(=O)CNC(C)=O)c1ccc(Cl)cc1 (stereo not drawn)	-6.4	-2.3	1.3	-3.6	6.5	-0.3	.
CCOC(=O)c1c(NC(=O)COC(=O)c2cnccn2)sc(C)c1C	17.0	-0.4	1.7	-13.8	4.3	-0.2	.
